Screening results (PubChem)
The list is not random: actives were taken first. Their share in the collection is about 19%.
HT1080NT lethal = kills 2HG-producing HT-1080-NT fibrosarcoma cells | HT-1080-NT fibrosarcoma viability, CellTiter-Glo ATP luminescence, 48 h | Potency, µM (series often up to 46.1 µM), for inactives: top-dose activity, negative = less viability, most hits filed as cytotoxic | 360,000 tested, 1.6% active | AID 686970;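 note: NT is the 2HG producing partner of a matched IDH1 knockdown line; potency is the fitted concentration of half-maximal effect; 0% = DMSO-treated cells and -100% = media-only wells without cells; nearly all actives have a fitted effect of over 55% in size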
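Read-out is CellTiter-Glo luminescence after 10 minutes at room temperature, following 48 hours' compound treatment of HT-1080-NT cells (750 cells/well, RPMI, 5% FBS, 37 degrees C).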
DT40 TDP1 CPT = DT40-hTDP1 cell growth loss with CPT | Potency, µM (highest dose often 46.2 µM), for inactives: at the top dose activity change, negative = growth inhibition, hits mostly inhibitors | AID 686979 | 420,000 tested, 12% active | chicken DT40 Tdp1-/-;hTDP1 cells + 20 nM CPT, ATP luminescence, 48 h; note: potency is the fitted concentration of half-maximal effect; nearly all actives have a fitted effect of over 55% in size
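Cell growth measured by CellTiter-Glo luminescence after a minimum 48 h, 37 C compound exposure with 20 nM CPT in Tdp1-knockout DT40 cells stably expressing hTDP1, seeded 400/well; qHTS titration format.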
DT40 TDP1 no CPT = qHTS for Inhibitors of human tyrosyl-DNA phosphodiesterase 1 (TDP1): qHTS in cells in absence of CPT; DT40 Tdp1-/- hTDP1 cells, no CPT, ATP luminescence, 48 h; Potency, µM (highest dose often 46.2 µM), without a hit: at the top dose activity change, negative = growth inhibition, hits mostly inhibitors; AID 686978, 2013; 420,000 tested, 15% active; note: potency is the fitted concentration of half-maximal effect; nearly all actives have a fitted effect of over 55% in size
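A cellular qHTS used chicken DT40 cells lacking endogenous Tdp1 but carrying stably transfected human TDP1. Compounds were applied without camptothecin, and cell growth kinetics were judged by ATP-dependent luminescence after ≥48 hr.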
IL-1B inflam inh = inflammasome signaling inhibition, IL-1 beta readout; 360,000 tested, 4.7% active; activity change, % at 57.5 µM; THP-1 LPS/ATP IL-1B secretion, AlphaLISA, 16 h; hits give low values; AID 743279; in the data active = activity change below about -50%; inconclusive = mostly about -30% to -49%
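THP-1 cells pretreated 1 hr with compounds (up to 57.5 uM final), then stimulated with LPS (250 ng/mL final) plus ATP (1.25 mM final); secreted IL-1B measured by AlphaLISA after 16 hr, decreased signal indicating inhibition.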
uPA surface inh = inhibitors of cell surface uPA generation. cell surface uPA generation assay, qHTS. Potency, µM (top dose mostly 38.3 µM), for the others: at the top dose activity change, negative = inhibition, most hits filed as inhibitors. 330,000 tested, 0.31% active. AID 540303; active = well fitted inhibition curve with a large enough effect; inconclusive = small, poorly fitted or top-dose-only effect; inactive = no such curve, though single readings can be large or run the other way; tested in mouse RAW 264.7 cells; note: potency is the fitted concentration of half-maximal effect; nearly all actives have a fitted effect of over 55% in size
HT1080 IDH1KD tx = toxicity to HT-1080 IDH1 knockdown cells (counter line) | HT-1080 IDH1 knockdown viability, ATP luminescence, 48 h | Potency, µM (titrated, usually from 46.1 µM), for the others: at the top dose activity, negative = toxicity, hits mostly cytotoxic | 360,000 tested, 2% active | AID 686971;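 note: potency is the fitted concentration of half-maximal effect; 0% = DMSO wells and -100% = cell-free medium wells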
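Viability of IDH1-knockdown HT-1080 fibrosarcoma cells was assessed by CellTiter-Glo after 48 h at 37 °C with titrated compound; concentration-effect curves were classified by fit quality and response size.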
* hit, by the source's call; ? = inconclusive; / = no result shown; [ ] = another dose, or the depositor's remark. Unless noted, calls come from the whole dose curve; as a rule, active = well fitted curve in the direction sought with a large enough effect; inconclusive = small, poorly fitted or top-dose-only effect, or another doubt; inactive = no such curve, though single readings can be large; an effect the other way counts as inactive or inconclusive. Unless noted, % is set by controls: 0 for no effect and ±100 for the full control effect.

SMILES	HT1080NT lethal	DT40 TDP1 CPT	DT40 TDP1 no CPT	IL-1B inflam inh	uPA surface inh	HT1080 IDH1KD tx
Clc1ccc(OCc2nnc(SCc3nc4ccccc4[nH]3)n2Cc2ccco2)cc1	-4%	21µM*	21µM*	197	-3%	-16%
O=C(NCc1ccccc1)C(c1cc2ccccc2o1)n1c(=O)c(-c2cc3ccccc3[nH]2)nc2ccccc21 (stereo not drawn)	-25%	?	?	64	/	?
CSc1nc(N2CCN(Cc3ccc4c(c3)OCO4)CC2)c2ccccc2n1	-5%	?	?	28	2%	-12%
O=c1c2c3c(sc2n(CCN2CCCC2)c(=O)n1Cc1ccco1)CCCCC3	2%	8.2µM*	12µM*	?	2%	-3%
O=C1C2C3c4ccccc4C(c4ccccc43)C2c2nc3ccccc3n21 (stereo not drawn)	-18%	4.1µM*	4.1µM*	18	0%	-5%
O=C(NC1CCCC1)C(=O)N(Cc1cccnc1)C(C(=O)NCC1CCCO1)c1ccco1 (stereo not drawn)	21%	?	0%	11	?	9%
O=c1c(-c2cccc(F)c2)nc2cncnc2n1-c1ccccc1	/	1%	0%	/	/	/
COc1ccc(C(=O)/C(=C/O)N=Nc2ccc(F)cc2)cc1	?	?	?	-99*	0%	?
O=C(O)CC(CC(=O)NCC(O)c1ccccc1)c1ccccc1 (stereo not drawn)	3%	3%	3%	-15	3%	8%
COc1ccc(CCNc2nc(-c3ccccn3)cs2)cc1OC	?	16µM*	12µM*	8	-15%	3%
O=C(NCCc1ccc(Cl)cc1)c1ccc2c(c1)N(Cc1cccc(Cl)c1)C(=O)c1ccccc1S2(=O)=O	/	?	7.3µM*	/	/	/
O=C(/C=C/c1cccs1)NC(=S)Nc1ccccc1	25%	?	?	-62*	0%	26%
O=C1N=c2ccccc2=C1c1sc(=S)n(NC(=O)c2ccccc2)c1O	-11%	18µM*	?	46	-1%	-3%
CCCNS(=O)(=O)c1cc2c3c(c1)CCN3C(=O)CC2	-5%	-9%	0%	-25	8%	0%
Cc1cnc(CNC(=O)C2CCC(=O)N(CCc3ccc(Cl)cc3)C2)cn1 (stereo not drawn)	4%	-17%	3%	0	-3%	10%
O=c1c(-c2cc(F)cc(F)c2)nc2cnc(N3CCNCC3)nc2n1Cc1cccs1	/	?	21µM*	/	/	/
Cc1ccc(C2(C)NC(=O)N(CC(=O)Nc3ccc(-c4nc5ccc(C)cc5s4)cc3)C2=O)cc1 (stereo not drawn)	-14%	?	10µM*	55	-2%	?
O=[N+]([O-])c1ncccc1OCc1ccc(Br)cc1F	6%	4%	-6%	-13	0%	9%
Cc1ccc(NC(=O)C2CCN(S(=O)(=O)c3ccc4c(c3)CCCN4C(=O)C3CCC3)CC2)cc1	/	16µM*	?	/	/	/
COc1cc2[nH]c(Cl)c([N+](=O)[O-])c2cc1OC	-18%	21µM*	21µM*	27	-1%	13%
CCOC(=O)c1ccccc1NC(=O)C1CCN(c2ncnc3c2nc2n3CCCCC2)CC1	/	-2%	0%	/	/	/
O=C(N/N=C/C=C/c1ccccc1)c1cccs1	16%	-14%	-1%	0	11%	7%
CCN(CC)CCNC(=S)Nc1ccc2nc(N3CCOCC3)cc(C)c2c1	-7%	?	-27%	?	-19%	0%
Cn1c(NC(=O)c2ccc(S(=O)(=O)N3CCOCC3)cc2)cc(=O)n(C)c1=O	3%	5%	2%	20	-1%	1%
Nc1ccc(N2CCCC2)c(S(=O)(=O)Nc2cccc(C(F)(F)F)c2)c1	-1%	?	29µM*	?	1%	0%
SMILES	HT1080NT lethal	DT40 TDP1 CPT	DT40 TDP1 no CPT	IL-1B inflam inh	uPA surface inh	HT1080 IDH1KD tx
COc1ccc(/C=C2/SC(=O)N(CCNC(=O)C3CCCN3C(=O)c3cccs3)C2=O)cc1 (stereo not drawn)	5%	?	?	-149*	-5%	-3%
COc1ccc(C)cc1NC(=O)C1CCN(S(=O)(=O)c2ccc3[nH]c(=O)oc3c2)CC1	/	2%	-1%	/	/	/
COc1ccc(-c2cc(C(F)F)n3ncc(C(=O)Nc4ccc(C(=O)N5CCOCC5)cc4)c3n2)cc1	2%	10µM*	3.3µM*	?	-1%	10%
CSc1ncnc2c1cnn2-c1ccc(C)cc1C	16%	-28%	?	0	1%	7%
OCCc1c[nH]c2ccccc12	8%	2%	10%	-22	-5%	0%
COc1ccc(-c2cc(=O)c3cc(OC)ccc3o2)cc1	9%	4%	-21%	-19	1.4µM*	7%
COc1ccccc1OCC(=O)/C=C1/N(C)c2ccccc2C1(C)C	-19%	16µM*	21µM*	-9	3%	-27%
O=C1CCCC(O)=C1C=Nc1ccc(O)cc1	-1%	?	26µM*	-4	-14%	-2%
CCOC(=O)c1c(NC(C)=O)c2c3c(sc2n1Cc1cccc(Cl)c1)CCCC3	/	?	15µM*	/	/	/
Cc1scc(C(=O)N/N=C/c2ccc(Cl)s2)c1C	21%	?	16µM*	-6	4%	21%
COc1ccc(-c2csc(NC(=O)C3CC(=O)N(Cc4ccco4)C3)n2)cc1 (stereo not drawn)	-16%	?	21µM*	-61*	-1%	-16%
Cc1ccc(-c2nnc(NCc3ccccc3)c3ccccc23)cc1	-13%	?	?	-84*	3%	-11%
COc1ccccc1-c1nc(SCC(=O)NCc2ccc(C)cc2)c2c(=O)n(C)c(=O)n(C)c2n1	/	-10%	-15%	/	/	/
c1ccc(OCCCN2CCCC2)cc1	8%	-4%	-2%	10	/	10%
C(=C\c1ccccc1)/CSc1nnc(-c2ccccn2)n1Cc1ccco1	5.8µM*	2.6µM*	2.9µM*	16	-10%	4.1µM*
CC(=O)Nc1ccc(NC(=O)C(=O)NCC(c2ccco2)N2CCc3ccccc3C2)cc1 (stereo not drawn)	?	16µM*	21µM*	-3	0%	?
Cc1ccc(S(=O)(=O)N2CC3(O)CN(C(=O)OC(C)C)N(C(=O)OC(C)C)CC3(OC(=O)NCc3ccco3)C2)cc1 (stereo not drawn)	4%	?	21µM*	-56*	/	3%
COc1ccc(CCC(=O)N2c3ccccc3N=C(c3ccc(C(F)(F)F)cc3)C2C(=O)NC2CCCC2)cc1 (stereo not drawn)	-10%	?	18µM*	-5	/	-23%
